Screens: PubChem, several laboratories
aSyn 5UTR inh: 5' untranslated region of α-synuclein, MLPCN primary screen. alpha-synuclein 5'UTR reporter, inhibitor activity. actives 0.82% (n = 300,000). inhibition, % (tested at 7.5 µM). AID 1813; in the data active = inhibition above about 60%;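 also: H4 neuroglioblastoma cells stably carrying SNCA 5'UTR luciferase fusion; 0% = DMSO wells and 100% = positive control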
Jurkat NFkB inh: inhibitors of the PMA/ionomycin-induced NF-kB reporter in Jurkat cells; PMA/ionomycin-induced NF-kB luciferase reporter, luminescence; inhibition, % at 4 µM; actives 0.53% (n = 330,000); in the data active = inhibition above about 50%
697 NFkB inh: inhibitors of the PMA/ionomycin-induced NF-kB reporter in 697 B cells. actives 0.33% (n = 330,000). inhibition, % at 4 µM. AID 435022. 697 B-cell NF-kB luciferase reporter, 16 h; in the data active = inhibition above about 35%
Gli-Sufu block: Gli-Sufu pathway antagonism; Sufu-KO-LIGHT fibroblasts, Gli luciferase reporter luminescence; inhibition, % at 5 µM; actives 0.74% (n = 340,000); AID 588413;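 active = inhibition above about 55%, limit read from the data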;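 also: 0% = DMSO-treated cells and 100% = wells with medium but no cells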
TAG inh: triacylglycerol accumulation inhibition; H9c2 cells, Nile Red lipid (TAG) fluorescence; cells loaded with 200 µM oleic acid; inhibition, % at 12.5 µM; actives 0.66% (n = 230,000); AID 651582;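 active = pattern-corrected inhibition of lipid staining of at least 50% with the nuclear-stain viability signal not falling by more than 50%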;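 also: 0% = DMSO wells and 100% = triacsin C control wells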
Shn3 3UTR inh: Schnurri-3 reporter inhibition in Clone20 osteoblasts; Clone20 osteoblast Shn3 3'UTR firefly luciferase, 24 h; inhibition, % at 12.5 µM; actives 0.52% (n = 360,000); AID 588674;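 active = mean inhibition of at least 75% with every replicate also reaching 75%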;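 also: 0% = median of neutral control wells and 100% = pilot-screen positive control compound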
Jurkat NFkB conf: inhibitors of the PMA/ionomycin-induced NF-kB reporter in Jurkat cells, retest; shares compounds with Jurkat NFkB inh; Jurkat NF-kB luciferase, 16 h; inhibition, % at 4 µM; actives 27% (n = 2,700); AID 435020;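 active = inhibition reaching about 45% at 4 µM in either replicate, limit read from the data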;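 also: plate controls were PMA/ionomycin stimulated DMSO wells for no effect and unstimulated DMSO wells for full effect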
The depositor's hits bear a star; nt = no result shown. Most compounds without a hit are left out; they make up all but 2.3% or so of the library.

SMILES	aSyn 5UTR inh	Jurkat NFkB inh	697 NFkB inh	Gli-Sufu block	TAG inh	Shn3 3UTR inh	Jurkat NFkB conf
O=C(NC(=S)Nc1cccc(Cl)c1N1CCCCC1)c1ccc2c(c1)OCCO2	-36.1	50.3*	-28.9	-2.7	nt	21.8	2.1
Cc1c(C(=O)N/N=C/c2ccc(N(C)C)cc2)[nH]c2ccc(Cl)cc12	73.5*	50.4*	13.0	27.5	32.8	26.9	0.1
OC(COc1c(Br)cc(Br)cc1Br)CN1CCOCC1 (stereo not drawn)	20.2	nt	nt	-0.3	-1.0	8.7	nt
CCn1cc(C(=O)NCCCOC(C)C)c(=O)c2cc(S(=O)(=O)N3CCCC3)ccc21	-5.7	-5.5	-28.2	-23.4	nt	12.1	nt
COc1cccc(N2CCN(c3ncnc4c3[nH]c3ccccc34)CC2C)c1 (stereo not drawn)	-73.5	54.0*	16.4	nt	nt	nt	79.3*
COc1ccc(OC)c(S(=O)(=O)Nc2cc(OC)c(Cl)cc2OC)c1	-6.2	15.8	7.2	29.6	nt	4.0	nt
Cc1ccc2c(c1)c1c3n2CCCNC3CCC1 (stereo not drawn)	-1.3	10.9	0.4	1.1	27.6	-9.4	nt
CCN1C/C(=C/c2ccc(OC)c(O)c2)C(=O)/C(=C/c2ccc(OC)c(O)c2)C1	116.0*	88.9*	-117.6	-4.2	-0.1	-20.3	44.4*
COc1ccc(C=O)cc1COc1ccc2c(c1)OCO2	nt	58.9*	9.0	-4.7	-0.3	-2.2	11.8
Cc1cccc(N2CCN(C(=O)c3cc(S(=O)(=O)N4CCCC4)cn3C)CC2)c1C	35.1	61.1*	-47.1	16.5	25.2	13.5	19.5
Cn1c(/C=C/c2ccc([N+](=O)[O-])o2)nc2ccccc2c1=O	97.9*	81.7*	-34.9	82.1*	-15.9	96.5*	25.7
CC(=O)Nc1nc(-c2ccc([N+](=O)[O-])cc2)cs1	-33.1	-22.1	-33.0	-28.9	16.9	-26.1	nt
O=C(CCCn1c(=O)oc2ccccc21)NC1CCCCCC1	-21.0	2.8	-9.7	nt	nt	nt	nt
CCc1nc(SCc2ccc(OC)c(Br)c2)n[nH]1	-10.2	-8.7	-7.9	-6.4	nt	4.0	nt
COc1ccc(C(=O)N2CCN(Cc3cn[nH]c3-c3ccc(OC)cc3F)CC2)cc1	12.2	-1.0	-0.7	-5.1	nt	7.5	nt
C[C@@]12C(=O)N(Cc3ccc(-c4ccccc4)cc3)CC(=O)N1[C@H](/C=C/c1ccccc1)[C@@H]1C(=O)N(c3ccccc3)C(=O)[C@@H]12	4.3	10.2	9.4	-11.4	-5.2	-15.7	nt
COc1cc(NCCCCCCCN)c2ncccc2c1	1.4	93.3*	-44.3	-14.8	nt	2.9	60.3*
CCN(CC)c1ccc(/C=N/NC(=O)c2cccc(S(=O)(=O)N3CCOCC3)c2)c(O)c1	128.8*	63.7*	-9.8	nt	41.5	89.2*	28.4
COc1ccc(-n2c(SCC(=O)NCC3CCCO3)nc3c(c2=O)SCC3)cc1OC (stereo not drawn)	18.6	4.8	4.9	4.3	7.4	-5.3	nt
Cc1cc(NC(=O)c2ccc(NC(=O)c3cccs3)cc2)no1	-8.1	-10.4	-16.0	5.5	nt	-23.5	nt
Cc1ccc(C(=O)N/C(=C\c2ccc(C)o2)C(=O)O)cc1	-2.5	-3.0	-1.8	2.9	-6.9	12.8	nt
c1ccc(N2CCN(c3nc4cc5c(cc4s3)OCO5)CC2)cc1	-142.4	-51.9	-204.3	-93.6	-65.5	-48.3	nt
Cn1c(CN2CCN(c3ccc(Cl)cc3)CC2)nc2ccccc21	-4.9	3.4	16.1	-0.4	nt	-2.3	nt
Cc1cc(Cl)c2oc(C(=O)N(C)Cc3ccon3)c(C)c2c1	-104.3	-123.7	-140.8	nt	nt	-69.3	nt
CCOc1nc(C)cc(C)c1S(=O)(=O)c1cccc(C)c1	26.6	-6.3	-11.2	nt	nt	nt	nt
Cc1nn(C)c(C)c1CN(C)S(=O)(=O)c1ccc(F)cc1	-1.4	15.2	-14.5	2.7	-6.9	29.2	nt
O=C1/C(=C/c2ccc(N3CCOCC3)o2)SC(=Nc2ccccc2)N1CCc1c[nH]c2ccccc12	-120.8	90.7*	-37.9	53.5	nt	96.9*	38.2
O=C(c1nnsc1S(=O)c1ccc(Cl)cc1)N1CCOCC1 (stereo not drawn)	-50.0	70.1*	-35.7	20.9	85.5	94.2*	23.6
